# KCNQ2 inh – KCNQ2 (rat) channel inhibition. O88943. CHO-K1 KCNQ2, FluxOR thallium flux, 20 min; active compounds read low. B-score at 10 µM. 310,000 compounds, 1.1% hits. AID 2156;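 active means fluorescence ratio B-score at most minus 3 library SDs, with starting brightness B-score within 2 library SDs, cut at about -5.5 in these data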
# KCNQ2 pot – enhances the rat KCNQ2 potassium channel | 310,000 compounds, 0.54% hits | AID 2239 | CHO-K1 KCNQ2, FluxOR thallium flux fluorescence; active compounds read high | O88943 | B-score at 10 µM;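 active means fluorescence ratio B-score at least 3 SD of library B-scores, with initial fluorescence B-score within 3 of them, cut at about 5.3 in these data; same plate scores as AID 2156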;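 further: B-score of peak minus minimum over baseline fluorescence ratio after K+ and Tl+ stimulus; positive B-score means potentiation of KCNQ2 with more thallium influx and brighter signal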
# Kir21 conf inh – confirmation of mouse Kir2.1 potassium channel inhibitors | Kir2.1-expressing cells, FluxOR thallium flux fluorescence; active compounds read low | 2,300 compounds, 41% hits | shares compounds with KCNQ2 pot | Tl flux remaining, % of negative control (active compounds read low), % at 10 µM;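 active means Primary-screen hit whose thallium flux fell at least 3 control SD below untreated wells in both duplicates, with normal baseline fluorescence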;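 further: 0% = blank wells without stimulus and 100% = stimulated no-compound controls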
# HEK293 Tl flux – counter-screen for Kir2.1 inhibitors: effect in parental HEK293 cells; shares compounds with KCNQ2 pot; FluxOR thallium flux fluorescence; 0% = unstimulated blank wells; FluxOR signal as % of negative control (100 = no effect), % at 10 µM; 2,300 compounds, 19% hits;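 active means dye signal at least 3 control SD above or below untreated wells in both duplicates, raw fluorescence within 3, either direction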;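 further: percent is based on the flux ratio of peak minus minimum fluorescence over baseline F0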
# CHO-K1 Tl ctr – parental CHO-K1 activity in KCNQ2 potentiator counter-screen; shares compounds with KCNQ2 pot; parental CHO-K1 cells, FluxOR thallium flux fluorescence; zero = vehicle mean+3SD, 100% = vehicle-minus-blank window; activity increase over 3SD of controls, % at 10 µM; 1,200 compounds, 43% hits; AID 2282;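 active means signal rise of at least 3 SD above the untreated control mean, in both duplicate wells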;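 further: counter screen of KCNQ2 potentiator hits so any rise reflects channel-independent effects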
# KCNQ1 sel pot – selectivity of KCNQ2 potentiators: effect on human KCNQ1 | shares compounds with KCNQ2 pot | CHO KCNQ1 stable, FluxOR thallium flux fluorescence; beyond 3SD, as % of vehicle-control signal | activation over 3SD threshold, % at 10 µM | 1,200 compounds, 28% hits;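 active means fluorescence ratio rise of at least 3 SD of vehicle wells above their mean, in both replicate wells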;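 further: 0% = vehicle mean plus 3 SD and 100% = vehicle minus unstimulated blank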
# Target sequence (P51787 whole entry, looked up): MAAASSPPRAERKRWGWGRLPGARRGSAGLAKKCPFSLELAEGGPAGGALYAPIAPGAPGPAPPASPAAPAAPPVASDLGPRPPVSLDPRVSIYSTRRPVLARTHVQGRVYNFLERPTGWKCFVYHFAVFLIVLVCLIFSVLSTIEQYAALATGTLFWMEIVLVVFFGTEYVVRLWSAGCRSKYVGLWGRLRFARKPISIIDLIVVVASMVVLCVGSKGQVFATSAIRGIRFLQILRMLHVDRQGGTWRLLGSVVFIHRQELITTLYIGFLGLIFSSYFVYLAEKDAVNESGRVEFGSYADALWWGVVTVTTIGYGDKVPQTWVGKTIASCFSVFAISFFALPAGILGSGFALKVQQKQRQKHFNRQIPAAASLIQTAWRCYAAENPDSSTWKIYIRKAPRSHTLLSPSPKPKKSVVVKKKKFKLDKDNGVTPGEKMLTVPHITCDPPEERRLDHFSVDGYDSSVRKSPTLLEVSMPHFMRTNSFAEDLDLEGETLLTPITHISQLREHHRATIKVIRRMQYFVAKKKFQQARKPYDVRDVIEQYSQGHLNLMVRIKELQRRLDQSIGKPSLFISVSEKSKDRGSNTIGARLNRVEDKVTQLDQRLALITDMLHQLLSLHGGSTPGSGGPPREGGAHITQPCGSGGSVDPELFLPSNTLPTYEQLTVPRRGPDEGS
# KCNQ2 pot confirm – rat KCNQ2 channel potentiator confirmation; shares compounds with KCNQ2 pot; CHO-KCNQ2 cells, FluxOR thallium flux fluorescence; potentiation, less the hit threshold, % at 10 µM; 1,200 compounds, 68% hits; AID 2287;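 active means fluorescence ratio rising 3 SD or more over the vehicle control mean in both replicates, plus primary screen hit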;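 further: peak minus minimum thallium fluorescence divided by baseline after K/Tl stimulus; 0% = vehicle mean plus 3 SD and 100% = vehicle minus unstimulated blank difference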
# Kir21 spec – tests whether KCNQ2 potentiators also affect mouse Kir2.1; shares compounds with KCNQ2 pot; 1,200 compounds, 2% hits; HEK293 Kir2.1, FluxOR thallium flux fluorescence; activity over 3SD threshold, % at 10 µM;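 active means fluorescence ratio rise of at least 3 SD above the vehicle-control mean, seen in both replicates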;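 further: 0% = vehicle mean plus 3 SD and 100% = vehicle minus no-stimulus blank window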
# KCNQ2 W236L pot – KCNQ2 potentiators acting on retigabine-insensitive rat KCNQ2 W236L mutant; shares compounds with KCNQ2 pot; CHO KCNQ2-W236L, automated patch clamp current; current increase over 3SD of negative controls (%), active compounds read high, % at 25 µM; 940 compounds, 10% hits; AID 2558;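 active means current increase at least 3 SD of the untreated controls above them in both duplicate recordings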
# Active calls of the source: *; i = inactive; · = not tested or not shown. Rows were chosen to be rich in hits. Some 1.6% of all compounds tested hit in one or more screens of this group.
SMILES,KCNQ2 inh,KCNQ2 pot,Kir21 conf inh,HEK293 Tl flux,others
COc1ccc(OC)c(NC(=O)c2ccc(Cl)cc2)c1,i,6.5*,i,i,CHO-K1 Tl ctr=-10;KCNQ1 sel pot=-12;KCNQ2 pot confirm=9.8*;Kir21 spec=-27;KCNQ2 W236L pot=i
CCn1c(COc2ccc(C)cc2)nnc1SCc1ccc(C#N)cc1,i,·,68%*,i,
CC(C)[C@@H]1CC[C@@H](C)C[C@H]1OC(=O)C[n+]1cc(-c2ccc(Cl)cc2)n2c1CCCCC2,i,·,25%*,i,
CC1CCc2c(sc(NC(=O)c3cccs3)c2C(=O)O)C1 (centres undefined),i,2,·,·,
CCCCCC(O)(c1ccc(OC)cc1)C(CN1CCOCC1)c1ccccc1 (centres undefined),i,6.2*,i,i,CHO-K1 Tl ctr=62*;KCNQ1 sel pot=-13;KCNQ2 pot confirm=-2;Kir21 spec=-29;KCNQ2 W236L pot=i
CC(C)CCOc1ccc(C(=O)NN2C(=O)NC3(CCCCC3)C2=O)cc1,i,·,·,·,
COc1ccc(C(=O)N/N=C/c2ccc(OC)c(COc3ccc(F)cc3F)c2)cc1,i,0.73,·,·,
CCCN(CCC)C1=CC(=[N+]2CCCC2)CC(C)(C)C1,i,0.39,·,·,
O=C(c1nc2ccccn2c1CNCCCn1cccn1)N1CCCC1,i,3,·,·,
COc1ccccc1C(=O)NC(=O)Nc1c(C)cc(C)cc1C,i,·,·,·,
CCOc1ccccc1NC(=O)CSc1nncc2ccccc12,i,0.61,·,·,
O=C(CCC(=O)N1CCOc2ccc(Cl)cc21)NCCCN1CCC(Cc2ccccc2)CC1,i,·,i,i,
C/C(=N\NC(=O)c1cc2ccccc2cc1O)c1cccs1,i,7.7*,i,i,CHO-K1 Tl ctr=102*;KCNQ1 sel pot=-13;KCNQ2 pot confirm=-13;Kir21 spec=-26
O=C(CSc1cccs1)Nc1ccc(Cl)cc1,i,0.28,·,·,
CCN1CCCC1CNCc1cccc(OC)c1OCc1ccc(F)cc1 (centres undefined),i,1.8,·,·,
CC(=O)N(CN1C(=O)c2ccccc2C1=O)c1ccc2c(c1)oc1ccccc12,i,·,·,·,
COCCCC1CCN(C(=O)C2CCC(=O)N(CC3CCCCC3)C2)CC1 (centres undefined),i,·,·,·,
Cc1cc(C)c2nc(N3CCC(C(=O)NCCCN4CC(C)CC(C)C4)CC3)sc2c1 (centres undefined),-6.4*,-6.4,50%*,i,
Cc1cc(Br)ccc1OCCNCc1ccccc1,i,·,25%*,i,
C=CCSC1=C(C#N)C(c2ccccc2)CC(=O)N1 (centres undefined),i,0.71,·,·,
O=C1NC(c2ccccc2)=C(c2nc3ccccc3s2)C(c2ccc(F)cc2)N1 (centres undefined),i,8.7*,i,i,CHO-K1 Tl ctr=74*;KCNQ1 sel pot=-2;KCNQ2 pot confirm=21*;Kir21 spec=-28;KCNQ2 W236L pot=34%*
O=c1c2ccccc2c(C=NCCCN2CCOCC2)c(O)n1Cc1ccccc1,i,·,64%*,i,
CC(=O)N1CCn2c3c(c4cc(C)ccc42)CCCC31 (centres undefined),i,0.68,·,·,
CC(C)(C)c1ccc(OCCCCCCN2CCNCC2)cc1,i,·,·,·,
NC(=O)C1=C[C@@H](c2ccc(Br)cc2)C[C@@H](OCc2ccc(CO)cc2)O1,i,·,·,·,
SMILES,KCNQ2 inh,KCNQ2 pot,Kir21 conf inh,HEK293 Tl flux,others
CN(C)CCCNC(=O)C1(O)c2cc(Br)ccc2NC(=O)N1c1ccc(Cl)cc1 (centres undefined),i,·,·,·,
CC(C)CN(C(=O)c1ccc(-n2cncn2)c([N+](=O)[O-])c1)C1CCS(=O)(=O)C1 (centres undefined),i,0.22,·,·,
COc1cccc(CN(C)C(=O)CNC(=O)c2ccc3c(c2)OCO3)c1OC,i,0.6,·,·,
COC(=O)Nc1c(-c2ccccc2)nc2ccc(Cl)cn12,i,·,·,·,
CCn1cc(C(=O)NCc2ccc(Cl)cc2)c(=O)c2cc(S(=O)(=O)N(C)C)ccc21,i,0.17,·,·,
CC(C)(C)c1ccc(OCC(=O)NCc2ccco2)c(Br)c1,i,5.4*,i,i,CHO-K1 Tl ctr=-11;KCNQ1 sel pot=-13;KCNQ2 pot confirm=4.0*;Kir21 spec=-36;KCNQ2 W236L pot=i
C=CS(=O)(=O)c1sc(Cl)c(N2CCOCC2)c1[N+](=O)[O-],-6.8*,-6.8,20%*,48%*,
COC(=O)c1c(NS(=O)(=O)c2ccc3ccccc3c2)sc2c1CCCC2,i,6.4*,i,i,CHO-K1 Tl ctr=-4;KCNQ1 sel pot=-11;KCNQ2 pot confirm=-17;Kir21 spec=-36
O=C(NCC(c1cccnc1)N1CCOCC1)NC1CCCCC1 (centres undefined),i,0.61,·,·,
COc1ccc(-c2csc3[nH]c(=S)n(-c4ccccc4)c(=O)c23)cc1OC,i,0.12,·,·,
CCNS(=O)(=O)c1ccc(CCC(=O)N2CCN(C(=O)OCC)CC2)cc1,i,·,·,·,
CC(C)(C)NC(=O)C(=O)NN=C1CCCCCCCCCCC1,i,1,·,·,
O=C(CSc1nnc(COc2ccc(Cl)cc2)o1)N1CCCC1,i,0.93,·,·,
C/C(N)=C(/C#N)C(=O)CSc1nnc(-c2ccccc2)n1C,i,0.32,·,·,
O=C(Cn1nnc(-c2ccccc2)n1)NNC(=O)c1ccco1,i,0.11,·,·,
COc1ccc(CNC(=O)[C@@H](NC(=O)C2CCN(S(=O)(=O)c3ccc(C)cc3)CC2)C(C)C)cc1OC,i,·,·,·,
COc1cccc(CNCCc2c[nH]c3ccccc23)c1OCc1ccc(F)cc1,-8*,-8,i,i,
O=C(NCCS(=O)(=O)N1CCN(c2ccc(F)cc2)CC1)C12CC3CC(CC(C3)C1)C2,i,·,·,·,
CCCCCC1(C)NC(=S)N(c2ccccc2)N1 (centres undefined),i,·,·,·,
COc1ccc(CNC(=O)c2csc(Cc3ccc(Cl)cc3)n2)cc1,i,·,·,·,
CCC(C)Sc1cc(C(F)(F)F)c(C(=O)Nc2ccc(Cl)cc2)cn1 (centres undefined),i,·,·,·,
NNC(=O)c1cc2c(N3CCC(Cc4ccccc4)CC3)ncnc2s1,i,·,·,·,
